High-throughput results (PubChem)
Hits are enriched below; roughly 1.1% of the tested compounds scored in any of these assays.
TRPV1 PAM: human TRPV1 potentiation; Q8NER1; TRPV1-expressing cells, Fluo-8 calcium influx, capsaicin EC20 potentiation; potentiation, % at 8.33 µM; hit rate 0.02% among 320,000; AID 540277; in the data active means potentiation above about 80%; inconclusive means between about 30% and that limit
Target sequence (Q8NER1 whole entry, looked up): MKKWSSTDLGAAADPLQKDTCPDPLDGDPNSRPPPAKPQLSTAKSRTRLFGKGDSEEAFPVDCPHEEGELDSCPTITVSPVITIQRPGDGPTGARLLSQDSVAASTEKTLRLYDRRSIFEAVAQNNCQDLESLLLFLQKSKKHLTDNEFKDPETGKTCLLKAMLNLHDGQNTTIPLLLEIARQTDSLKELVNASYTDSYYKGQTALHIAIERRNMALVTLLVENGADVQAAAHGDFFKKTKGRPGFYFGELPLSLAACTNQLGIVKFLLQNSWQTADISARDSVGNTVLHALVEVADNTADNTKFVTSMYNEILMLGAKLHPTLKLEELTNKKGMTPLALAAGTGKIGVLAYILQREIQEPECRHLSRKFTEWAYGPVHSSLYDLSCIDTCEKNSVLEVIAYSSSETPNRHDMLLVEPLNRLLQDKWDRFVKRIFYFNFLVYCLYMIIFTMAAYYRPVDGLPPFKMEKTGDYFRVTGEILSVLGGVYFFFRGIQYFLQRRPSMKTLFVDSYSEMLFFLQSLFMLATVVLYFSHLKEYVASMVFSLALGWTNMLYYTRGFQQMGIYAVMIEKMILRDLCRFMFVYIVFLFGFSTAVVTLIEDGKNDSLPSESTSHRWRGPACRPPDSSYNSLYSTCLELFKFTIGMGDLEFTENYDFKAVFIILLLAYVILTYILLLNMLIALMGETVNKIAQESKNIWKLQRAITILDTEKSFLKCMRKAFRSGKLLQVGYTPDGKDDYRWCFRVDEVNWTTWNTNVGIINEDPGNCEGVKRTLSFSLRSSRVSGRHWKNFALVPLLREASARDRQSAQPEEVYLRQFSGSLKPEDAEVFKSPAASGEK
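TRPV1-expressing cells were cultured overnight at 35.5C and loaded with Fluo-8 calcium dye for 40 to 90 min at room temperature. After a 10 s baseline, compound was added and calcium influx was read kinetically for 3 min (ex 480/em 520 nm).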
TRPV1 agonist: agonists of human vanilloid receptor 1 (TRPV1); TRPV1-expressing cells, Fluo-8 calcium influx, agonist mode; activation, % at 8.33 µM; AID 540275; Q8NER1; hit rate 0.19% among 320,000; in the data active means activation above about 80%; inconclusive means between about 30% and that limit
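TRPV1-expressing cells were cultured overnight at 35.5C and loaded with Fluo-8 calcium dye for 40 to 90 min at room temperature. After a 10 s baseline, compound was added and calcium influx was read kinetically for 3 min (ex 480/em 520 nm).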
RXFP1 ag: agonists of human relaxin receptor RXFP1; Q9HBX9; HEK293T-RXFP1 cAMP TR-FRET, 30 min; response scale: percent of porcine relaxin response, buffer zero; Potency, µM (top dose mostly 57.5 µM), usual class: activators; hit rate 0.3% among 370,000; AID 2676; active means well fitted activation curve with a large enough effect; inconclusive means small, poorly fitted or top-dose-only effect; further: nearly all actives have a fitted effect of over 60% in size
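Agonist response is measured as cAMP accumulation in an RXFP1-transfected HEK293T line under PDE4 inhibition. Values are scaled between buffer-only and 29 nM porcine relaxin, and EC50s come from standard Hill equation fits.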
gsp agonist: agonists of gsp mutant (McCune-Albright syndrome) | gsp mutant cells, cAMP HTRF, 30 min | Potency, µM (series often up to 76.9 µM), most hits filed as activators | hit rate 0.13% among 340,000; active means well fitted activation curve with a large enough effect; inconclusive means small, poorly fitted or top-dose-only effect, or another doubt; inactive means no such curve, though single readings can be large or run the other way; cell line not stated here;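 further: phosphodiesterase inhibitor Ro 20-1724 added with compounds to block cAMP breakdown; nearly all actives have a fitted effect of over 60% in size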
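Cells in DMEM/10% FBS with G418 were pretreated with compounds in DMSO plus […] (300 uM stock) for 30 min at 37C. cAMP was measured by HTRF (cAMP-d2 plus anti-cAMP antibody-K) after 30 min at room temperature.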
RXFP1 antagonist: blocks the human relaxin receptor RXFP1. Q9HBX9. HEK293-RXFP1, relaxin-stimulated cAMP HTRF, 30 min; hits give low values. activity change, negative = inhibition, % at 57.5 µM. hit rate 0.59% among 350,000. AID 1259400;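 active means activity change of -60% or lower, but not beyond a set lower limit; inconclusive means change between -60% and -40%, or beyond the set limit; inactive means change above -40%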
gsp antag: gsp mutant antagonism; hit rate 0.4% among 340,000; gsp-mutant cells, cAMP HTRF, 30 min; Potency, µM (doses to about 76.9 µM), most hits filed as inhibitors; AID 624288; calls by dose curve; cell line not stated here;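 further: intracellular cAMP measured with PDE inhibitor Ro 20-1724 present during compound exposure; nearly all actives have a fitted effect of over 65% in size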
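HTRF cAMP read-out (cAMP-d2 plus anti-cAMP antibody-K in lysis buffer, 30 min RT). Before lysis, cells are exposed to compounds with […] for 30 min at 37C in DPBS containing Ca/Mg, BSA and Tween 20.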
Large screens that a line does not name were inactive; ! = repeats disagree.

O=c1[nH]c2ccc(S(=O)(=O)N3CCC(Cc4ccccc4)CC3)cc2o1	gsp antag 25.1µM
O=C(NCc1ccccn1)c1ccc(Cn2c(=S)[nH]c3ccc(Br)cc3c2=O)cc1	gsp antag inconclusive
CCOC(=O)c1[nH]c2ccc(C)cc2c1NC(=O)CN1CCCCC1	TRPV1 agonist inconclusive
CCN(CC(=O)NCc1ccc(Cl)cc1)C(=O)NCc1ccc(Cl)cc1	none
CC(C)(C)OC(=O)N[C@@H](Cc1ccccc1)c1nnc(S(=O)(=O)Cc2cccc(F)c2)o1	RXFP1 antagonist -119
CCOC(=O)c1ccc(NC(=O)NCc2ccccc2OC)cc1	TRPV1 agonist 83.6
COc1ccc(S(=O)(=O)N2CCCCC2)cc1NC(=O)CSc1ncnc2ccccc12	RXFP1 ag inconclusive, gsp agonist 20µM (no result: RXFP1 antagonist)
NS(=O)(=O)c1cccc(NC(=O)CSc2ncnc3ccccc23)c1	RXFP1 ag 25µM, gsp agonist inconclusive
Cc1cccc(OCc2nnc(SCC(=O)N3CC(=O)Nc4ccccc43)o2)c1	none
CC(=O)Nc1cccc(-c2csc(Nc3ccc(C)cn3)n2)c1	TRPV1 agonist inconclusive, RXFP1 antagonist -60.3
Nc1c(C(=O)Nc2ccc(Cl)cc2)sc2nc(N3CCOCC3)c3c(c12)CCCC3	gsp agonist 10µM
O=C(/C=C/c1ccc([N+](=O)[O-])cc1)c1ccco1	TRPV1 agonist inconclusive
Cc1ccc(C(=O)Nc2cccc(Oc3ccccc3)c2)o1	TRPV1 agonist inconclusive, RXFP1 antagonist -72
CCN(CC(=O)NCc1ccc(Cl)cc1)C(=O)CSc1ccc(Br)cc1	gsp antag 39.8µM
CC(C)(C)c1ccc(-c2nc(SCC(=O)Nc3ccc(Cl)cc3)[nH]c(=O)c2C#N)cc1	none (no result: gsp agonist, gsp antag)
O=C(NCc1ccc(F)cc1)c1cc(-c2ccncc2)nc2ccccc12	none
COC(CNC(=O)c1ccc(Cn2c(=S)[nH]c3cc4c(cc3c2=O)OCO4)cc1)OC	RXFP1 antagonist -98.1
O=C(O)/C=C/C(=O)Nc1ccc(Oc2ccccc2)cc1	none
CCn1c(=N)c(C(=O)NC)cc2c(=O)n3cccc(C)c3nc21	none
CSc1nnc2c3c4c(sc3nc(-n3nc(C)cc3C)n12)COC(C)(C)C4	TRPV1 agonist 80
Cc1cc(C)n2nc(C(=O)Nc3ccc4c(c3)OCCO4)nc2n1	RXFP1 ag 14.1µM, gsp agonist inconclusive
O=C(Nc1ccc(N2CCN(C(=O)c3ccccc3F)CC2)cc1)c1cncc(Br)c1	RXFP1 antagonist -82.2, gsp antag inconclusive
COc1ccc(N2CCN(C(=O)c3ccc(C)c(NC(=O)C4=C(C)OCCS4)c3)CC2)cc1	none
CC1CCCCC1NC(=O)CCCCCn1c(=S)[nH]c2ccsc2c1=O (stereo not given)	RXFP1 antagonist -73
CC(=O)OCCN(CCCn1c(-c2ccncc2)nc2ccccc21)c1nc(CN2CCCCC2)cs1	TRPV1 PAM inconclusive (no result: gsp agonist, RXFP1 antagonist)
O=[N+]([O-])c1ccc(O)c(Nc2ncnc3ccc(Br)cc23)c1	gsp antag 35.5µM
COc1ccc(C)cc1N(C(=O)c1ccc(C#N)cc1)C1=NC(C)(C)CS1	TRPV1 agonist inconclusive, gsp agonist inconclusive, gsp antag inconclusive
Brc1cc(Br)c2nc(-c3ccc(N4CCOCC4)cc3)ccc2c1	RXFP1 ag inconclusive, gsp agonist inconclusive, gsp antag 11.2µM
CCOC(=O)[C@H]1[C@H]2COc3ccc(Cl)cc3[C@@H]2N2C(=O)c3cc(OC)ccc3NC(=O)[C@@]12C	TRPV1 agonist inconclusive (no result: RXFP1 antagonist)
c1ccc(N2CCN(c3ncnc4c3nc3n4CCCCC3)CC2)cc1	none (no result: TRPV1 PAM, TRPV1 agonist, gsp agonist, RXFP1 antagonist, gsp antag)
CCOC(=O)/C=C/C(=O)Nc1ccc(Oc2ccccc2)cc1	TRPV1 agonist inconclusive, RXFP1 antagonist -64
Cn1c(=O)cc(SCC(=O)N2CCOCC2)c2ccc(Cl)cc21	TRPV1 agonist inconclusive, gsp agonist inconclusive
Cc1nnc(N2CCC(C(=O)NCc3ccc(N(C)C)cc3)CC2)c2nn(-c3ccccc3)c(C)c12	none (no result: TRPV1 PAM, TRPV1 agonist, gsp agonist, gsp antag)
COCCNC(=O)c1ccc(Cn2c(=S)[nH]c3cc4c(cc3c2=O)OCO4)cc1	RXFP1 antagonist -103.9
COc1ccc(S(=O)(=O)N2CCN(C(=O)c3cc(-c4ccccc4OC)n[nH]3)CC2)cc1	TRPV1 agonist 81.9 (no result: RXFP1 antagonist)
Cc1nc(OCC(C)C)c2sc3nc4c(cc3c2n1)COC(C)(C)C4	RXFP1 antagonist -103
CC1CCN(C(=O)/C=C/c2ccc(C(C)(C)C)cc2)CC1	TRPV1 agonist 89, gsp agonist inconclusive, RXFP1 antagonist inconclusive
COc1ccc2[nH]c3c(=O)n(CCCCC(=O)N4CCCC4)c(=S)[nH]c3c2c1	RXFP1 antagonist -107
Cc1cc(F)ccc1S(=O)(=O)Nc1ccc2oc3c(c2c1)CC(C)CC3 (stereo not given)	RXFP1 antagonist inconclusive (no result: TRPV1 PAM, TRPV1 agonist, gsp agonist, gsp antag)
S=C(N/N=C/c1cccs1)NC1CC2CCC1C2 (stereo not given)	RXFP1 antagonist -67.1
CCc1ccc(NC(=O)CSc2nc3c(c(=O)n(C)c(=O)n3C)n2C)cc1	none
COc1cccc(C(=O)NCCc2csc(-c3cccc(F)c3)n2)c1OC	none (no result: TRPV1 PAM, TRPV1 agonist, gsp agonist, gsp antag)
O=C(N/C(=C\c1ccccc1)C(=O)N1CCOCC1)c1ccc(Br)o1	gsp agonist inconclusive, RXFP1 antagonist -70.3
CCCn1c(SCC(=O)Nc2ccc(NC(=O)CC)cc2)nc2c1c(=O)n(C)c(=O)n2C	RXFP1 ag 20µM
Cc1cc(C)nc(NN2C(=O)/C(=C/c3ccc(O)cc3)SC2=S)n1	RXFP1 antagonist -116, gsp antag inconclusive
CCc1cc2c(N3CCN(c4ccccc4)CC3)ncnc2s1	TRPV1 agonist inconclusive, gsp antag 50.1µM
COc1ccc(OC)c(S(=O)(=O)N2CCC(NC(=O)c3ccccc3)CC2)c1	none
CC(C)(C)c1nnc(NS(=O)(=O)c2ccc(N)cc2)s1	none (no result: TRPV1 PAM, TRPV1 agonist, RXFP1 ag, gsp agonist, gsp antag)
CSCC[C@@H](CO)NC(=O)c1ccc2nc(C3CCCCC3)oc2c1	none
CC(C)(C)C(=O)OCCNc1nc(-c2ccccc2)nc2ccccc12	TRPV1 agonist inconclusive, gsp agonist inconclusive, RXFP1 antagonist inconclusive, gsp antag 50.1µM
CC1=C(C(=O)Nc2cc(C(=O)N3CCN(c4cccc(C)c4C)CC3)ccc2C)SCCO1	TRPV1 PAM inconclusive, RXFP1 antagonist inconclusive, gsp antag 50µM
CCCCSc1nc2sc3c(c2c(=O)[nH]1)CCC3	none
O=C1CC2CC1C(C(=O)O)C2C(=O)O (stereo not given)	none (no result: TRPV1 PAM, TRPV1 agonist, RXFP1 ag)
Clc1ccc(OCCCNCc2ccccc2)c(Br)c1	RXFP1 antagonist -76.7
OCCNc1ncnc2c1c(-c1ccccc1)c(-c1ccccc1)n2Cc1ccco1	none
